KB-3-1 cytotox = qHTS assay for MDR1-selective chemotherapeutics: Primary screen using the parental adenocarcinoma cell KB-3-1; KB-3-1 viability, CellTiter-Glo ATP luminescence, 72 h; Potency, µM (series often up to 46.1 µM), most hits filed as cytotoxic; actives 1.4% (n = 400,000); AID 1347075, 2019; note: % is set by controls: 0 for no effect and ±100 for the full control effect; nearly all actives have a fitted effect of over 60% in size
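Cytotoxicity in the drug-sensitive parental line KB-3-1 was scored as loss of CellTiter-Glo luminescence following 72 h incubation with compound. Values come from curve fitting of normalized concentration-response data.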
HT1080NT lethal = qHTS for induction of synthetic lethality in tumor cells producing 2HG: qHTS for the HT-1080-NT fibrosarcoma cell line. AID 686970, 2013. Potency, µM (top dose mostly 46.1 µM), without a hit: at the top dose activity, negative = less viability, most hits filed as cytotoxic. HT-1080-NT fibrosarcoma viability, CellTiter-Glo ATP luminescence, 48 h. actives 1.6% (n = 360,000);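 note: NT is the 2HG producing partner of a matched IDH1 knockdown line; 0% = DMSO-treated cells and -100% = media-only wells without cells; nearly all actives have a fitted effect of over 55% in size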
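Compounds were tested in concentration-response format on HT-1080-NT cells for 48 hours at 37 degrees C. Cell viability came from CellTiter-Glo luminescence; curves were classified by r2, response magnitude and activity.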
KB-V1 MDR tox = qHTS assay for MDR1-selective chemotherapeutics: Primary screen using the drug-selected MDR subline cells KB-V1; KB-V1 MDR cells viability, CellTiter-Glo, 72 h; Potency, µM (highest dose often 46.1 µM), usual class: cytotoxic; actives 3.4% (n = 400,000); note: % is set by controls: 0 for no effect and ±100 for the full control effect; nearly all actives have a fitted effect of over 60% in size
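KB-V1 cells (P-gp-expressing MDR subline of KB-3-1) in phenol-red-free DMEM with 10% FBS were exposed to library compounds over a concentration series for 72 h at 37 degrees C. Viability read by CellTiter-Glo luminescence; concentration-effect curves fitted after normalization.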
SW480 rerep = A quantitative high throughput screen for small molecules that induce DNA re-replication in SW480 colon adenocarcinoma cells. SW480 DNA re-replication, Hoechst DNA content imaging, 48 h. Potency, µM (highest dose often 46.1 µM), inactives show at the top dose re-replication activation, actives largely listed as activators. actives 1.8% (n = 340,000); note: % of control where 0% means no effect; nearly all actives have a fitted effect of over 55% in size
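Image-based DNA-content assay: after two days of treatment, nuclei were labelled with the DNA dye Hoechst and imaged, and hits were compounds raising the count of nuclei showing high fluorescence intensity.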
HT1080 IDH1KD tx = qHTS for induction of synthetic lethality in tumor cells producing 2HG: qHTS for the HT-1080-IDH1KD cell line. actives 2% (n = 360,000). Potency, µM (series often up to 46.1 µM), without a hit: at the top dose activity, negative = toxicity, most hits filed as cytotoxic. HT-1080 IDH1 knockdown viability, ATP luminescence, 48 h;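 note: 0% = DMSO wells and -100% = cell-free medium wells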
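Cytotoxicity counter-line: IDH1KD HT-1080, 48 h, CellTiter-Glo. Curves classed by r2, magnitude and activity.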
MCF10A rerep = A quantitative high throughput screen for small molecules that induce DNA re-replication in MCF 10a normal breast cells. MCF 10A DNA re-replication, Hoechst nuclear intensity, 48 h. Potency, µM (doses to about 46.1 µM), without a hit: top-dose activity, positive = re-replication, hits mostly activators. actives 2.9% (n = 350,000). AID 624296, 2012; note: % of control where 0% means no effect; nearly all actives have a fitted effect of over 50% in size
* marks the source's active call; other numbers are inactive results; i = inactive; ? = inconclusive; / = not tested or not shown; [ ] = remark or other dose. In the library only some 7.9% were active in any assay of this set; here they are far more common. Calls come from the whole dose curve; as a rule, active = well fitted curve in the direction sought with a large enough effect; inconclusive = small, poorly fitted or top-dose-only effect, or another doubt; inactive = no such curve, though single readings can be large; an effect the other way counts as inactive or inconclusive. Potency is the fitted concentration of half-maximal effect.

SMILES | KB-3-1 cytotox | HT1080NT lethal | KB-V1 MDR tox | SW480 rerep | HT1080 IDH1KD tx | MCF10A rerep
O=C(NC(=S)N1CCOCC1)c1cn(-c2ccccc2)nc1-c1ccccc1 | i | -20.2% | 5.8µM* | -27.6% | -5.0% | 9.0%
NC(c1csc(NC(=O)Nc2cccc(Cl)c2)n1)C1CCCCC1 (configuration not stated) | ? | 18.4µM* | i | / | 18.4µM* | /
COc1ccc(Cl)cc1NC(=O)CN(C)C(=O)c1cccc(S(=O)(=O)N2CCN(C)CC2)c1 | i | 6.0% | 20.6µM* | 0.1% | 0.4% | 10.7%
O=C(CCCn1c(=O)[nH]c2ccccc2c1=O)N1CCN(c2ccccc2)CC1 | i | / | i | / | / | /
Cc1nc(NC2=NCN(CCCN3CCOCC3)CN2)nc2c(C)cccc12 | 8.2µM* | -5.3% | i | ? | -13.0% | ?
COc1cc(NS(=O)(=O)c2ccc(C)cc2)c2ncccc2c1 | 9.2µM* | -29.8% | ? | 3.66µM* | ? | 23.6%
CNCC/C=C1/c2ccccc2CSc2ccccc21 | i | 16.4µM* | i | 10.2% | ? | -9.9%
O=C1C(=O)c2cccnc2-c2ncccc21 | 3.66µM* | 1.03µM* | 18.4µM* | / | 0.581µM* | /
CCOC(=O)c1cnc2c(-c3ccccc3)cnn2c1C | i | 27.4% | i | -7.6% | ? | 0.4%
COc1ccc(-n2c(C)cc(C(=O)CN3CCC(C)CC3)c2C)cc1 | i | -12.2% | i | -44.6% | -4.2% | 0.581µM*
COc1ccc(CN2CCC3CC2c2cc(Cl)ccc23)cc1 (configuration not stated) | ? | -7.3% | i | -3.7%[9.22 µM] | -1.3% | ?
CCCCOc1ccc(-c2nnn(CC(=O)NCc3ccco3)n2)cc1 | ? | 7.08µM* | 4.11µM* | 1.2% | 7.94µM* | 2.8%
Cc1cc(C)c(C#N)c(SCC(=O)Nc2cc(C)on2)n1 | i | 0.8% | 8.2µM* | ? | -3.1% | ?
CC[C@]12c3[nH]c4ccc(OC)cc4c3CCN1C(=O)C(CC(=O)NCC13CC4CC(CC(C4)C1)C3)C[C@@H]2C(=O)N1CCN(C(=O)c2ccco2)CC1 (some centres not stated) | i | -29.2% | i | ? | ? | ?
O=C(Nc1c(C(=O)c2ccccc2)oc2ccccc12)c1ccc(F)cc1 | i | / | i | / | / | /
COc1ccc(Cl)cc1NC(=S)N(CCCN1CCOCC1)Cc1cn(C)c2ccccc12 | ? | ? | i | 23.1µM* | -22.5% | ?
COc1cc(C(=O)OCC(=O)NC(=O)NCc2ccccc2)ccc1OC(F)F | i | 1.5% | i | -3.2% | -8.8% | 2.1%
COc1cc2nc(N3CCCN(C)CC3)nc(NC3CCNCC3)c2cc1OC | / | -3.8% | / | / | 12.1% | /
Cc1cc(C(=O)CSc2nc3ccccc3o2)c(C)n1C1CC1 | i | 9.3% | ? | 8.8% | 1.3% | 23.1µM*
O=C1c2[nH]nc(-c3ccc(F)cc3)c2C(c2ccccc2F)N1c1ccccc1 (configuration not stated) | i | / | ? | / | / | /
CCOc1ccc(-n2c(SCC(=O)Nc3ccc4c(c3)OCCO4)nc3c([nH]c4ccccc43)c2=O)cc1 | i | / | i | / | / | /
CN1CCN(c2ccccc2NC(=O)c2cccc(OCc3ccccc3)c2)CC1 | i | ? | i | 4.6% | 17.8µM* | 0.6%
CC1CCCN(S(=O)(=O)c2ccc(NC(=O)[C@@H]3CCCN3C(=O)c3cccs3)cc2)C1 (some centres not stated) | i | -4.6% | i | -8.8% | -3.0% | 22.9%
Cc1ccsc1C1Nc2ccc3ncccc3c2C2=C1C(=O)CC(C)(C)C2 (configuration not stated) | i | 10µM* | i | ? | ? | ?
N#C/C(=C/c1ccc(Sc2nc3ccccc3[nH]2)o1)c1cccc(Br)c1 | ? | ? | 18.4µM* | 29.6% | ? | ?
SMILES | KB-3-1 cytotox | HT1080NT lethal | KB-V1 MDR tox | SW480 rerep | HT1080 IDH1KD tx | MCF10A rerep
COc1c(O[C@H]2O[C@@H](CO)[C@@H](O)[C@@H](O)[C@@H]2O)cc2c(c1OC)-c1ccc(SC)c(=O)cc1[C@H](NC(C)=O)CC2 | / | / | / | 0.4%[20.6 µM] | / | -0.4%[20.6 µM]
O=C(CN1C(=O)CCC1=O)NNc1ccc2ccccc2c1 | i | 2.91µM* | i | -66.8% | 2.31µM* | ?
Cc1cn(CC(=O)NCCc2ccccn2)c(=O)[nH]c1=O | i | 2.5% | i | 3.5% | 6.0% | -1.6%
CCc1nnc(NC(=O)CSc2ccc(-c3nc4ccccc4[nH]3)cn2)s1 | i | ? | i | 7.8% | -20.7% | 9.0%
CCOc1cc(NC(=S)Nc2cccc(C)c2)c(OCC)cc1NC(=O)CC(C)C | i | ? | 3.26µM* | 20.8% | -5.4% | 11.1%
O=C(Nc1ccccc1)c1ccc(=O)[nH]n1 | i | 14.1% | i | -14.3% | 28.5% | -0.5%
CCC1=Nc2cc(C(=O)N3CCC(C)CC3)ccc2Sc2ccc(C)cc21 | i | / | i | / | / | /
Cc1csc(NC(=O)CSc2[nH]c(=O)ncc2C)n1 | i | 4.5% | ? | -3.2% | 1.9% | -0.1%
O=C(CCSc1ccccc1)Nc1nc2c(s1)CCCC2 | i | -11.1% | 25.9µM* | 1.3% | ? | ?
Cc1ccc(Cn2nnc3c(=O)n(CC(=O)NCc4ccco4)cnc32)cc1 | 23.1µM* | -14.6% | ? | ? | -12.4% | ?
CCNC(=O)c1c(O)c2ccccc2[nH]c1=O | i | ? | i | 9.9% | -0.7%[9.24 µM] | 6.51µM*
COCCNC(=O)CCN1C(=O)c2cccnc2Oc2ccc(C)cc21 | i | / | i | / | / | /
O=C(NCc1ccco1)C1CCN(C(=O)N2CCOc3ccccc32)CC1 | i | / | i | / | / | /
Nc1ncnc2oc(-c3ccco3)c(-c3ccco3)c12 | i | ? | 20.6µM* | -2.9% | ? | 6.3%
CCC(NC(=O)c1ccc2nc(Cc3ccc(OC)cc3)oc2c1)c1ccncc1 (configuration not stated) | ? | ? | i | -15.8% | 20.6µM* | ?
Cc1ccc2c(c1)c1c(n2CC(O)Cn2nc(C)c(Br)c2C)CCCC1 (configuration not stated) | ? | ? | 20.6µM* | 9.0% | ? | 23.1µM*
